{"source": "PubChem BioAssay (NCATS)", "note": "Records with an inconclusive call do not appear. Where a call stands in place of a potency, no number is given. Calls of active or inactive are those of the source. Calls follow the shape of the dose curve; as a rule, active = well fitted inhibition curve with a large enough effect; inconclusive = small, poorly fitted or top-dose-only effect; inactive = flat fitted curve, though single readings scatter."}
{"system": "CRL-7250", "experiment": "qHTS assay to identify novel small-molecules to repurpose for Merkel cell carcinoma treatment (AID 1296009); also: nearly all actives have a fitted effect of over 60% in size", "details": "MCC and control cell lines, CellTiter-Glo viability, 72 h; series mostly up to 92 µM", "outline": "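Cells were treated for 72 hr at 37 degree celsius with compounds in 8- or 11-point dose response. Viability was read by CellTiter-Glo luminescence, normalized to no-cell (cytotoxicity) and DMSO controls.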"}
{"compound": "COc1ccc2cc(C(C)C(=O)Oc3ccc(C(N)=S)cc3)ccc2c1", "note": "(stereo unspecified)", "Potency": "inactive"}
{"compound": "N[C@@]1(C(=O)O)CC[C@H]2[C@H](C(=O)O)[C@H]21", "Potency": "inactive"}
{"compound": "CC1CCCCCCCc2cc(O)cc(O)c2C(=O)O1", "note": "(stereo unspecified)", "Potency": "inactive"}
{"compound": "C=C1C(=O)OC2/C=C(\\C)CC/C=C(\\C(=O)O)CC/C=C(\\C)CCC12", "note": "(stereo unspecified)", "Potency": "inactive"}
{"compound": "CC1(C=O)CCCC2(C)C1CCC13CC(CO)C(CCC12)C3", "note": "(stereo unspecified)", "Potency": "inactive"}
{"compound": "Cc1nc(C(=O)N2CCC[C@H]2Cc2nnc(-c3ccccc3)o2)c(-c2ccccc2F)s1", "Potency": "inactive"}
{"compound": "CC12CCC3c4ccc(O)cc4CCC3C1CCC2OC1OC(C(=O)O)C(O)C(O)C1O", "note": "(stereo unspecified)", "Potency": "inactive"}
{"compound": "O=C(OC[C@@]1(O)CO[C@@H](O[C@H]2[C@H](Oc3ccc(O)cc3)O[C@H](CO)[C@@H](O)[C@@H]2O)[C@@H]1O)c1ccc(O)cc1", "Potency": "inactive"}
{"compound": "CC1CCC2(C)CCC3(C)C(=CCC4C5(C)CCC(O)C(C)(C(=O)O)C5CCC43C)C2C1C", "note": "(stereo unspecified)", "Potency": "inactive"}
{"compound": "C=CC(C)(CC/C=C(\\C)CC/C=C(\\C)CC(O)/C=C(\\C)C(=O)O)O[C@@H]1O[C@H](CO)[C@@H](O)[C@H](O)[C@H]1O[C@@H]1O[C@H](CO)[C@@H](O)[C@H](O)[C@H]1O", "note": "(stereo partly specified)", "Potency": "inactive"}
{"compound": "CC1(C)CC[C@]2(C(=O)O)[C@H](O)C[C@]3(C)C(=CCC4[C@@]5(C)CC[C@H](O[C@@H]6O[C@H](CO[C@@H]7OC[C@H](O)[C@H](O)[C@H]7O[C@@H]7OC[C@H](O)[C@H](O)[C@H]7O)[C@@H](O)[C@H](O)[C@H]6O)C(C)(C)C5CC[C@]43C)[C@@H]2C1", "note": "(stereo partly specified)", "outcome": "inactive [at 9.27 µM]"}
